# Measurements as given in PubChem BioAssay AID1851 (National Center for Advancing Translational Sciences (NCATS), 2009).
# The campaign covered roughly 16,000 compounds. About 5,800 (36%) were called active. Not shown: some 23% with an inconclusive outcome. This is one part of the list. Unmarked numbers belong to inactive results. The call rests on the fitted dose curve; in most records, active means well fitted curve in the direction sought with a large enough effect; inconclusive means small, poorly fitted or top-dose-only effect, or effect the other way; inactive means no such curve, though single readings can be large or run the other way.
# Target: Cytochrome P450 2C19 (Homo sapiens) (UniProt P33261)
# Sequence (P33261 whole entry, looked up): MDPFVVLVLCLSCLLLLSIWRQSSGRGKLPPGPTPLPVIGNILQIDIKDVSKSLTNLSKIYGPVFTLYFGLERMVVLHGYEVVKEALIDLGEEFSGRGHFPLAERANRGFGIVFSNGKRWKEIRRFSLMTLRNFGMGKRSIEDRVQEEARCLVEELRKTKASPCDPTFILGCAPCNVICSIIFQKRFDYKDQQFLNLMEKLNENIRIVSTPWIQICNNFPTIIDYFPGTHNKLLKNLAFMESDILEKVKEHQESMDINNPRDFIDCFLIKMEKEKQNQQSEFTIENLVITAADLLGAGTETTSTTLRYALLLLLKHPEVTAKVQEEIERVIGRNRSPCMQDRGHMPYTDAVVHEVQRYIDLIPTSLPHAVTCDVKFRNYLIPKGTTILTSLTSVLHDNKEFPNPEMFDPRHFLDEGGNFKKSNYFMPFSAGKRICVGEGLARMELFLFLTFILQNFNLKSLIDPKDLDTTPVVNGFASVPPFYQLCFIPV
# Test: Cytochrome panel assay with activity outcomes
# Settings: recombinant CYP, pro-luciferin dealkylation, luminescence, p450-cyp2c19; series mostly up to 57.1 µM
# On the % scale 0 is the no-effect control and ±100 the full control effect.
Compound,AC50,"activity, negative = inhibition"
COc1ccc(CC(=O)NCCN2CCCC2)cc1,inactive,–
CC(C)CO/N=C1/C[C@@H](O)[C@@H](O)[C@@H]2[C@@H]3C(=O)N([C@@H](C)c4ccccc4)C(=O)[C@H]3CC[C@@H]12,–,7.13% [at 11.4 µM]
CCNc1ncc2nc(CCc3ccccc3)c(=O)n(C3CC3)c2n1,6.31 µM (active),–
C[C@@H](CN1CCC(Cc2ccccc2)CC1)[C@@H](O)c1ccc(O)cc1,inactive,–
COc1cccc2c(=O)c(C(=O)NCc3cccs3)c[nH]c12,7.94 µM (active),–
COc1ccc(OC)c(S(=O)(=O)N2CCC(C(=O)NCCc3ccccc3)CC2)c1,inactive,–
Cc1ccc([N+](=O)[O-])cc1NC(=S)NC(=O)CC(C)(C)C,4.47 µM (active),–
CO[C@@H]1COC(=O)[C@H]2CCCN2C(=O)[C@@H](C)COC(=O)C/C=C\[C@H]1C,–,91.7% [at 11.4 µM]
C[N+]1(CCCC[N+]2(C)CCCCCCC2)CCCCCCC1,–,34.1% [at 11.4 µM]
CCOc1cc2[nH]c(=O)n(CCCC(=O)NCc3ccc(OC)cc3)c(=O)c2cc1OCC,inactive,–
N[C@H](C(=O)O)c1nn[nH]n1,inactive,–
COC(=O)N1CCC2(CC1)CCN(C(c1ccccc1)c1ccccc1)CC2,inactive,–
COc1cccc(-c2nccc(NCc3ccccc3)n2)c1,7.94 µM (active),–
CC(=C\C(=O)O)/C(=C/c1ccccc1)C(=O)O,inactive,–
CCOC(=O)Cn1c(CN(Cc2ccccc2)Cc2ccccc2)nc2c1c(=O)[nH]c(=O)n2C,15.8 µM (active),–
COc1ccc(NC(=O)N2CCCC3(CCN(C(=O)c4ccco4)CC3)C2)cc1,inactive,–
CN(C)c1ccc(-c2nc(Nc3ccncc3)c3ccccc3n2)cc1,10 µM (active),–
CCCCc1c2ccccc2nc2[nH]c3ccccc3c12,inactive,–
Cc1ccccc1OCC(O)Cn1c(NCc2ccccc2)nc2c1c(=O)[nH]c(=O)n2C (centres undefined),inactive,–
CCOc1cc(-c2noc(N)c2C#N)cc(OCC)c1OCC,15.8 µM (active),–
CCOC(=O)c1ccccc1Oc1c(F)c(F)nc(NCCO)c1F,2.51 µM (active),–
O=C(O)c1ccc(NS(=O)(=O)Cc2ccccc2)cc1,–,-9.9% [at 11.4 µM]
CO/N=C(\C)CCN1CCCCc2nc(C)c(C)cc21,–,-22.3% [at 11.4 µM]
Cc1ccccc1S(=O)(=O)Oc1ccccc1C(=O)Oc1ccccc1,1.78 µM (active),–

Compound,AC50,"activity, negative = inhibition"
O=S(=O)(C[C@H](O)C(Cl)(Cl)Cl)NNc1ccccc1,–,-25.2% [at 11.4 µM]
c1cc(CN2CCCCC2)cc(OCCCNc2nc3ccccc3s2)c1,inactive,–
O=C(NCc1ccco1)c1cc(C(=O)C2CC2)c[nH]1,25.1 µM (active),–
COc1ccc(NC(=O)CSc2nnc(C3CC3)n2N)cc1,inactive,–
COc1cc2c(cc1OC)-c1cc(NCc3ccccn3)nc(=O)n1CC2,inactive,–
CCCCNC(=O)C1C2C=CC3(CN(Cc4ccccc4Cl)C(=O)C13)O2 (centres undefined),20 µM (active),–
O=C(O)c1c(Br)c(Br)c(Br)c(Br)c1C1c2ccc(O)cc2Oc2cc(O)ccc21,–,-94.3% [at 11.4 µM]
CC(C)NC[C@H](O)c1cc(O)cc(O)c1,inactive,–
CCOc1ccc(-c2nnn(CC(=O)Nc3cc(OC)ccc3OC)n2)cc1OCC,5.62 µM (active),–
O=S1(=O)CCN(c2ccccc2CC(c2c[nH]c3ccccc23)c2c[nH]c3ccccc23)CC1,3.16 µM (active),–
c1ccc(CNc2ncncc2-c2ccoc2)cc1,10 µM (active),–
CCOC(=O)C1=C(c2ccccc2)N=c2s/c(=C\c3ccco3)c(=O)n2C1c1cccs1 (centres undefined),2.24 µM (active),–
CNc1oc(-c2ccc(Cl)cc2)nc1C#N,11.2 µM (active),–
C[C@H](CN(C)C)C(=O)c1ccccc1C(=O)O,–,12.3% [at 11.4 µM]
Cc1ccccc1C(C(=O)NCc1ccccc1)N(Cc1ccco1)C(=O)c1ccccn1 (centres undefined),3.55 µM (active),–
O=C(Cn1c(SCC(=O)N2CCc3ccccc3C2)nc2ccccc21)NC1CCCC1,10 µM (active),–
CC(=O)NCCc1ccc(O)c(O)c1,inactive,–
COc1c(F)c(F)c(C(=O)O)c(Nc2ccc(C)cc2)c1F,inactive,–
COc1c(O)cc2c(c1O)[C@@H]1O[C@@H](CO)[C@@H](O)[C@@H](O)[C@@H]1OC2=O,–,32.9% [at 25.6 µM]
CCOC(=O)c1nnn(-c2nc(OC)nc(N3CCCCC3)n2)c1-c1ccccc1,7.94 µM (active),–
O=C(Nc1cccc(C(=O)Nc2ccc(S(=O)(=O)O)c3cc(S(=O)(=O)O)cc(S(=O)(=O)O)c23)c1)Nc1cccc(C(=O)Nc2ccc(S(=O)(=O)O)c3cc(S(=O)(=O)O)cc(S(=O)(=O)O)c23)c1,inactive,–
CCOc1cc(CNc2ccc(OC)cc2)cc(Br)c1OCC(=O)NC(C)(C)C,5.62 µM (active),–
CC1CC2=C(NC(=S)NC2c2ccc(F)cc2)/C(=C/c2ccc(F)cc2)C1 (centres undefined),3.55 µM (active),–
Cc1ccc2c(c1)/C(=N/OC(=O)c1ccc(F)cc1)CCS2,inactive,–

Compound,AC50,"activity, negative = inhibition"
CCOC(=O)c1sc2c(c1C)c(=O)c(C(=O)OCC)cn2CC,inactive,–
CN(C)c1ccc(N=Cc2nc(-c3ccccc3)oc2O)cc1,1.78 µM (active),–
O=S(=O)(c1ccccc1)N1CCC2(CC1)CN(Cc1nccs1)C2,inactive,–
COc1ccc(/C=N/Nc2snc(SC)c2C#N)cc1OC,5.01 µM (active),–
Cc1cnc(CNc2ncnc3ccc(-c4cccc(NS(C)(=O)=O)c4)cc23)cn1,inactive,–
COc1ccc2cc3cc(C(=O)NCc4ccccn4)oc3nc2c1,inactive,–
Cc1ccc2nc(-c3ccccc3)cc(C(=O)NCCCn3ccnc3)c2c1,2 µM (active),–
CCCCC1(C)OC(=O)C(=Cc2ccc(N(CC)CC)cc2)C(=O)O1 (centres undefined),10 µM (active),–
CCc1ccccc1NC(=O)c1nnn(CC(=O)Nc2ccccc2C)c1N,inactive,–
N#CCCn1c(=O)c(-c2cc(F)cc(F)c2)nc2cnc(Nc3ccccc3)nc21,inactive,–
COc1cccc(C(=O)NCCN2CCN(c3ccc(Cl)cc3)CC2)c1,inactive,–
COc1ccc(OCc2nnc(SCC(=O)O)n2N)cc1,inactive,–
O=C(c1ccco1)N1CCC2(CCN(Cc3ccccc3)CC2)CC1,inactive,–
CC(=O)c1c(C)[nH]c(C(=O)COc2ccc(C#N)cc2)c1C,8.91 µM (active),–
CCN(CC)CCN1c2ccccc2Sc2ccc3ccccc3c21,1 µM (active),–
CCSc1nnc2n(N)c(=O)c3ccccc3n12,inactive,–
O=C(c1csnn1)N1CCC2(CCCN(Cc3ccccc3)C2)CC1,inactive,–
CCOC(=O)c1c(C)n(C)c2ccc(OC)c(NS(=O)(=O)c3ccc(Cl)s3)c12,0.282 µM (active),–
O=C(c1ccccc1)[C@H](Nc1ccc2ccccc2c1)c1ccccc1,1 µM (active),–
CC[C@@H]1OC(=O)[C@H](C)[C@H](O[C@@H]2C[C@](C)(OC)[C@H](O)[C@H](C)O2)[C@H](C)[C@H](O[C@@H]2O[C@@H](C)C[C@@H](N(C)C)[C@@H]2O)[C@](C)(O)C[C@H](C)C(=NOCOCCOC)[C@H](C)[C@H](O)[C@]1(C)O,inactive,–
CCCC(=O)Nc1ccc2nc(SCC(=O)Nc3ccc(N4CCOCC4)c(Cl)c3)sc2c1,3.98 µM (active),–
CCCSc1nc(C)cc(C)c1S(=O)(=O)c1ccccc1C,2.24 µM (active),–
COc1ccc(NC(=S)Nc2ncccc2C)c(OC)c1,3.55 µM (active),–
N#CCCn1c(=O)c(-c2ccc(F)cc2)nc2cnc(N3CCOCC3)nc21,inactive,–

Compound,AC50,"activity, negative = inhibition"
Cc1ccc(C(C(=O)NCc2ccco2)N(C(=O)CNC(=O)c2cccs2)c2ccc(C)cc2C)cc1 (centres undefined),1.12 µM (active),–
O=c1cc(CN2CCN(c3ccc(F)cc3)CC2)c2cc3c(cc2o1)CCCC3,inactive,–
O=C1OC(OC2CCCCC2)(c2ccccc2)c2ccccc21 (centres undefined),7.94 µM (active),–
O=C(Nc1ccccc1)N1CCCC2(CCN(C(=O)c3cnccn3)CC2)C1,inactive,–
O=C(O)CCSC1=NCCN1,–,42% [at 11.4 µM]
Cc1noc(C)c1C(=O)N1CCC[C@@]2(CCN(C(=O)NC(C)C)C2)C1,inactive,–
COc1cccc(Cn2c(=O)c(-c3cccc(C#N)c3)nc3cnc(OC)nc32)c1,10 µM (active),–
Cc1ccc(C)c2sc(NC(=O)c3ccc(N4CCCCC4)c([N+](=O)[O-])c3)nc12,2.82 µM (active),–
CN1CCN(c2ncc3nc(-c4cn(C)c5ccccc45)c(=O)n(-c4ccccc4)c3n2)CC1,inactive,–
Cc1ccc(NC(=O)c2sccc2SCc2cccc(C(F)(F)F)c2)cc1,0.631 µM (active),–
CCN(CC)CC#CCC(C)(c1ccccc1)c1ccccc1,0.447 µM (active),–
COC(=O)[C@@]1(Cc2ccc(F)cc2)[C@H]2c3cc(C(=O)N4CCCC4)n(Cc4ccc(OC(F)(F)F)cc4)c3C[C@H]2CN1C(=O)c1ccccc1,inactive,–
COc1cccc(Nc2ncc3nc(CCc4ccccc4)c(=O)n(Cc4cccs4)c3n2)c1,inactive,–
CN1CCN(c2ncc3ncc(=O)n(CCc4ccccc4)c3n2)CC1,6.31 µM (active),–
Cc1noc(C)c1-c1cncnc1N(C)Cc1ccco1,2.51 µM (active),–
NC(=O)OCC(COC(N)=O)c1ccccc1,inactive,–
O=C(NCC1CCC(C(=O)O)CC1)OCc1ccccc1 (centres undefined),inactive,–
O=C(NC1CCCCC1)C(Cc1ccccc1)N1C(=O)C2C3CCC(C3)C2C1=O (centres undefined),11.2 µM (active),–
COc1ccccc1S(=O)(=O)Nc1ccc(-c2nnc3n2CCCCC3)cc1,inactive,–
COc1ccc(C(=O)N2CCC[C@@]3(CCN(CC(C)C)C3)C2)cc1,inactive,–
CCO[P@]1(=O)OC[C@@H]2O[C@H](n3cnc4c(N)ncnc43)[C@H](O)[C@@H]2O1,–,14% [at 11.4 µM]
CC(=O)NC1=NC(=O)CS1,inactive,–
